Results with a measured potency or affinity are listed apart. The source made the active and inactive calls. No rule for the calls is given here.
Target: KSHV LANA C-terminal domain (residues 932-1162) binding to LBS DNA (UniProt O40947)
Test: inhibitors of C-LANA binding to LBS DNA, dose response, biochemical, fluorescence polarization, cherry-picked samples (AID 504725)
Details: MBP-C-LANA / FAM-LBS DNA fluorescence polarization, percent change from plate compound-well median; series mostly up to 35 µM

outcome, inactive:
Nc1cc(N)nc(SCC(=O)N2CCCCC2)n1
COc1ccc(-c2n[nH]c(=S)n2-c2ccc(C)cc2)cc1
Cc1ccc2cccc(OCC(=O)NCCC3=CCCCC3)c2n1
Cc1ccc(-c2nnc(-c3ccc(NC(=O)c4ccco4)cc3)o2)cc1
CCOc1ccccc1N1CCN(C(=O)c2ccc3nc(N)sc3c2)CC1
CCN(CC)S(=O)(=O)N1CCN(S(=O)(=O)N2CCOCC2)CC1
Cc1c(Cl)cccc1NS(=O)(=O)c1ccc2c(c1)C1C=CCC1C(c1ccc(C(=O)O)cc1)N2 (stereo not drawn)
N#CCCN(CCC#N)C(=O)C1c2ccccc2Oc2ccccc21
O=C1c2ccccc2C(=O)C1c1ccccn1
O=C1c2ccccc2C(Nc2ccc3c(c2)OCCO3)N1Cc1ccc2c(c1)OCO2 (stereo not drawn)
CC(=O)OCCCn1c(C)[n+](C)c2cc(Cl)c(Cl)cc21
COc1cc(OC)cc(C(=O)NC2CC3CCC(C2)N3C)c1 (stereo not drawn)
CN(c1ccccc1)S(=O)(=O)c1cccc(NS(=O)(=O)c2cccc(C(=O)O)c2)c1
Cc1ccc(NS(=O)(=O)c2ccc(C(=O)NCCCN3CCCC3=O)cc2)cc1
O=C1/C(=C/c2ccco2)SC(=S)N1c1cccnc1
Nc1ccccc1C(=O)N1O[C@@H]2C=C[C@H]1CC2
CCCCn1c(N)c(N(CCOC)C(=O)c2cc(C)oc2C)c(=O)[nH]c1=O
NC(=S)N/N=C/c1ccc(-c2ccc([N+](=O)[O-])cc2)o1
O=C(OCc1ccccc1)N1C=CC2CC1c1c(Cl)cccc12 (stereo not drawn)
O=C(NCC1CCCO1)c1cccc(S(=O)(=O)N(Cc2ccccc2)c2ccccc2)c1 (stereo not drawn)
COc1ccc(NC(=O)Cc2nnc(SCC(=O)Nc3nccs3)n2C)cc1
COc1ccccc1N1CCN(S(=O)(=O)c2c(C)[nH]c(C)c2C(=O)N2CCCC2)CC1
Cc1nc2c(=O)[nH]c(=S)[nH]c2[nH]c1=O
Cn1c(=O)c2c(nc(SCC(=O)NCc3ccc4c(c3)OCO4)n2Cc2ccc(Cl)cc2)n(C)c1=O
COc1ccc(-c2cc(C(F)(F)F)n3ncc(C(=O)N4CCCCC4c4cccnc4)c3n2)cc1 (stereo not drawn)
O=C(O)CC1(CC(=O)NCc2ccncc2)CCCCC1
Cc1ccc(C(=O)CCC(=O)Nc2ncccc2C)cc1
O=C(CCNc1ccc(Cc2ccncc2)cc1)c1cccc([N+](=O)[O-])c1
Cc1cc(C)n(CCC(=O)N/N=C/c2ccc(O)cc2O)n1
COc1ccc(Br)cc1CNC(=O)CCCc1cn(C)c2ccccc12
O=C(CN1CC[C@@]2(O)CCCC[C@H]2[C@@H]1c1ccc(F)cc1)NCc1ccco1
CCOC(=O)C1=C(O)/C(=C/c2cc(C)n(-c3ccccc3)c2C)N=C1C
CCOc1ccc(C(C)NC(=O)c2ccccc2OCc2c(C)noc2C)cc1OCC (stereo not drawn)
O=C(CCn1c(=S)oc2ccccc21)N1CCN(c2ccc(F)cc2)CC1
CC(C)N(C(=S)Nc1cccnc1)c1ccccc1
Brc1c(CSc2nncc3ccccc23)nc2ccccn12
COC(=O)c1ccc(Oc2nc(Nc3ccc(F)cc3)nc(N3CCCC3)n2)cc1
CCOc1ccc(Nc2ccc(N)c(S(=O)(=O)O)c2)cc1

Source: PubChem BioAssay AID504725 (Broad Institute, 2011)
